In all, about 2,300 compounds were measured (“plate-normalized OD600 growth (mean of duplicates)”: median about 0.29, lowest 2% from about 0.22 on). For the sample, the lowest values were picked, then their nearest neighbours and some compounds at random.
System: Escherichia coli BW25113
Assay: plate-normalized OD600 growth (mean of duplicates) (OD600 (normalized)); higher = more growth (less inhibition)
Details: 10 µM
Description: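 E. coli BW25113 in LB (100 µl, 96-well, no shaking) was exposed to 10 µM of each compound from a ~30,000-member library and grown at 37°C for 24 h or 15°C for 48 h, in duplicate. Growth was read as OD600 and the duplicate ODs were normalized across screening plates to correct plate-to-plate variation. Hits were >3σ below the mean OD600 at 15°C and <2σ below the mean at 37°C.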

| Compound | plate-normalized OD600 growth (temperature: 15°C, 48 h) | plate-normalized OD600 growth (temperature: 37°C, 24 h) |
| --- | --- | --- |
| O=C(Nc1ccc(S(=O)(=O)Nc2cccc(Cl)c2Cl)cc1)C1COc2ccccc2O1 (configuration not stated) | 0.262 | 0.62 |
| O=C(CC1(O)C(=O)C=C(c2ccccc2)N1N=C(c1ccccc1)c1ccccc1)c1ccccc1 (configuration not stated) | 0.242 | 0.588 |
| CCOc1ccc(NC(=O)CSc2nc(C)cc(COC)c2C#N)cc1 | 0.21 | 0.638 |
| COc1ccccc1N=C(N)SCc1ccccc1 | 0.236 | 0.606 |
| CC1CCN(CCC(=O)Nc2ccc(Cl)cc2)CC1 | 0.261 | 0.643 |
| COc1ccc(Cc2nnc(-c3ccc(-c4cccs4)s3)o2)cc1 | 0.258 | 0.615 |
| O=C(O)c1cccc(N=Cc2ccc(OCc3ccc(F)cc3)cc2)c1 | 0.225 | 0.684 |
| CC1=C(C#N)C(c2c(C)[nH]n(-c3ccccc3)c2=O)(C(F)(F)F)C(=O)N1 (configuration not stated) | 0.26 | 0.62 |
| CCOc1cc(/C=N/n2cnc3sc4c(c3c2=O)CCCC4)cc(Br)c1OCc1ccc(Cl)cc1 | 0.245 | 0.619 |
| Cc1ccc2nc(Cl)c(C=Nc3ccccn3)cc2c1 | 0.226 | 0.611 |
| O=C(NCCSC1CCCCC1)c1ccco1 | 0.221 | 0.633 |
| Cc1cc(NC(=NS(=O)(=O)c2ccc(Br)cc2)c2ccccc2)c(Cl)c(C)c1O | 0.214 | 0.634 |
| C/C(CC(=O)Nc1ccc(N(C)C)cc1)=N\NC(=O)COc1ccc(C)cc1 | 0.236 | 0.627 |
| O=C(CSc1nc2ccccc2s1)Nc1cccn2cc(-c3ccccc3)nc12 | 0.263 | 0.614 |
| NS(=O)(=O)c1ccc(CCn2c(-c3ccc(S(=O)(=O)N4CCCC4)cc3)csc2=Nc2cccc(C(F)(F)F)c2)cc1 | 0.257 | 0.65 |
| Cc1ccc(N2CC(=O)N(/N=C/c3ccc(F)cc3)C2=S)cc1 | 0.232 | 0.63 |
| NS(=O)(=O)c1ccc(-n2ncc3ccccc3c2=O)cc1 | 0.214 | 0.646 |
| Nc1nc(=Nc2ccccc2)n2c(n1)sc1ccccc12 | 0.243 | 0.61 |
| N#CC1=C2N=C(N)c3c(sc4c3CCCC4)N2C2=C(C(=O)CCC2)C1c1cccnc1 (configuration not stated) | 0.246 | 0.624 |
| CCc1c(C)nc2cc(-c3ccc(Cl)cc3)[nH]n2c1=O | 0.214 | 0.632 |
| c1ccc(-c2cc3c(nn2)CCc2nonc2-3)cc1 | 0.27 | 0.648 |
| COc1ccc(/C(C)=N\NC2=NCCCN2)cc1 | 0.214 | 0.597 |
| C=CCn1c(C(O)c2ccccc2)n[nH]c1=S (configuration not stated) | 0.247 | 0.613 |
| CCOC(=O)C(=CNNS(=O)(=O)c1cc(C(F)(F)F)cc(C(F)(F)F)c1)C(=O)OCC | 0.246 | 0.602 |

| Compound | plate-normalized OD600 growth (temperature: 15°C, 48 h) | plate-normalized OD600 growth (temperature: 37°C, 24 h) |
| --- | --- | --- |
| CC1(C)C2CCC1(C)C(N/C(=C(/C(Cl)=C(Cl)Cl)[N+](=O)[O-])n1nnc3ccccc31)C2 (configuration not stated) | 0.253 | 0.629 |
| O=C1C(Cl)=C(Oc2cc(Cl)c(Cl)cc2Cl)C(=O)c2ccccc21 | 0.211 | 0.613 |
| CCOC(=O)c1ccc(-c2ccc(/C=C(\C#N)C(=O)NC3CCCCC3)o2)cc1 | 0.241 | 0.604 |
| Cc1ccccc1COC(=O)c1ccc(-c2nnn(Cc3ccccc3C)n2)cc1 | 0.244 | 0.611 |
| Cc1sc(NC(=O)c2cc3ccccc3oc2=O)nc1-c1ccc(-c2ccccc2)cc1 | 0.253 | 0.625 |
| CC(=O)c1cnn(-c2ccccc2)c1C | 0.259 | 0.623 |
| c1ccc(OCCOc2ccccn2)nc1 | 0.25 | 0.612 |
| O=C(O)c1cccc(S(=O)(=O)Nc2ccc(Cl)cc2)c1 | 0.257 | 0.625 |
| COc1ccc(C2CC(=O)N2C2(C(=O)Nc3c(C)cccc3C)CCCCC2)cc1OC (configuration not stated) | 0.24 | 0.605 |
| N/C(=N\OC(=O)c1ccno1)c1ccc(C(F)(F)F)cc1 | 0.253 | 0.612 |
| COc1cc(C(=S)N2CCCCC2)ccc1OC(=O)c1ccccc1 | 0.00796 | 0.606 |
| CCN1CCN(CCC(=O)Nc2ccccc2)CC1 | 0.228 | 0.624 |
| Cc1cc(/C=N/NC(=O)c2cc3ccccc3o2)c(C)n1-c1ccc(C23CC4CC(CC(C4)C2)C3)cc1 | 0.244 | 0.607 |
| CC1COCCN1c1cc(N2CCCCC2C(F)(F)F)[nH]c(=O)c1 (configuration not stated) | 0.265 | 0.635 |
| NC(N)=NS(=O)(=O)c1ccc(NC(=O)C2CCCCC2)cc1 | 0.256 | 0.628 |
| COc1cc(NC(=S)N2CCN(c3ccccc3OC)CC2)c(OC)cc1Cl | 0.231 | 0.614 |
| O=C1/C(=C\c2ccccc2)N=C(c2ccccc2)N1CNc1nccs1 | 0.254 | 0.585 |
| NNC(=O)c1cnn(-c2ccc(Cl)cc2)c1C(F)(F)F | 0.253 | 0.627 |
| OCCCc1cccc(C(F)(F)F)c1 | 0.242 | 0.586 |
| C=CCn1c(CSc2ccccc2[N+](=O)[O-])n[nH]c1=S | 0.26 | 0.606 |
| Cc1cc(=O)oc2n[nH]c(-c3ccccc3)c12 | 0.258 | 0.64 |
| O=C1c2cccc3c(SCCO)ccc(c23)C(=O)N1CCc1ccccn1 | 0.265 | 0.634 |
| N#Cc1cc(I)c(C#N)c(I)c1 | 0.198 | 0.616 |
| O=C(NNC(=O)c1ccccc1OCc1ccccc1)c1ccc(Cl)c(Cl)c1 | 0.216 | 0.606 |

| Compound | plate-normalized OD600 growth (temperature: 15°C, 48 h) | plate-normalized OD600 growth (temperature: 37°C, 24 h) |
| --- | --- | --- |
| O=C(Nc1ccccc1C(=O)NC1CCCCNC1=O)c1cccs1 (configuration not stated) | 0.253 | 0.638 |
| COc1cc(CCNC(=O)OC(C)(C)C)c([S+]([O-])CSCc2ccccc2)cc1OC (configuration not stated) | 0.238 | 0.613 |
| CC(C)(C)OC(=O)NC1CCN(C(=O)c2ccc(Cl)cc2Cl)CC1 | 0.244 | 0.629 |
| Cc1ccc2c(c1)N(CCO)C(C)(C)CC2C (configuration not stated) | 0.211 | 0.651 |
| CCOC(=O)COc1nc(-c2ccccc2)cc(-c2ccccc2)c1C#N | 0.251 | 0.629 |
| COc1ccc2[nH]c(C)c(CCNS(=O)(=O)c3cc(Cl)ccc3Cl)c2c1 | 0.249 | 0.606 |
| Cc1ccc(NC(=O)c2c3c(nc4ccccc24)CCCC3)cc1 | 0.239 | 0.614 |
| O=C(O)CCCN1C(=O)C(=O)C(=C(O)c2ccccc2)C1c1ccc(Br)cc1 (configuration not stated) | 0.226 | 0.646 |
| O=C(Nc1ccc(F)c(Cl)c1)c1ccc(N2C(=O)/C(=C/c3ccccc3)N=C2c2ccccc2)cc1 | 0.238 | 0.653 |
| COc1ccc(/C=N/NC(=O)COc2ccc(Cl)cc2)cc1I | 0.257 | 0.62 |
| CCCc1ccc(OCC(=O)NNC(=S)Nc2ccccc2)cc1 | 0.244 | 0.618 |
| O=[N+]([O-])c1ccc(OCCCOc2ccc([N+](=O)[O-])cc2)cc1 | 0.238 | 0.596 |
| O=C(c1ccco1)N1CCC(c2ccccc2)C1 (configuration not stated) | 0.201 | 0.642 |
| CCN(CC)C(=O)NC(=O)c1c(C)cc(Cl)nc1Cl | 0.243 | 0.63 |
| O=C(NC(=S)Nc1ccc(Cc2ccncc2)cc1)c1cccc2ccccc12 | 0.259 | 0.614 |
| Nc1c(C(=O)c2ccc(Br)cc2)sc2nc(-c3ccccc3)cc(-c3ccccc3)c12 | 0.256 | 0.621 |
| N#C/C(=C\c1ccccc1Cl)c1nc2ccccc2[nH]1 | 0.26 | 0.624 |
| COc1ccc(C(=O)N2CCN(c3c(C)cccc3C)CC2)cc1OC | 0.257 | 0.622 |
| COc1ccc(NC(=O)/C=C/c2cccc(Oc3ccccc3)c2)cc1 | 0.245 | 0.633 |
| C=CCn1c(Sc2ncc([N+](=O)[O-])s2)n[nH]c1=O | 0.181 | 0.588 |
| COc1cc(NC(=O)CCN2CCC(C)CC2)cc(OC)c1 | 0.217 | 0.647 |
| C/C(=C\C(=O)Nc1ccc(F)cc1)Nc1ccc(F)cc1 | 0.253 | 0.613 |
| O=C1/C(=C\c2ccc(Cl)cc2Cl)N=C(c2ccccc2)N1C1CC1 | 0.241 | 0.577 |
